The sample as a whole holds a higher share of hits than the screen did.
PRC2 inh = blocks human EZH2/PRC2 H3K27 methylation. Q15910. DELFIA TRF, 1 h. inhibition, % at 12.5 µM. hit rate 0.35% among 57,000. AID 651548;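 active means mean inhibition of replicates at least 50% and every single replicate also reaching 50%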;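 further: dimethyl H3K27 on biotinylated H3 21-44 peptide detected by antibody; plate controls were median neutral control wells for no effect and median positive control wells for full effect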
Target sequence (Q15910 whole entry, looked up): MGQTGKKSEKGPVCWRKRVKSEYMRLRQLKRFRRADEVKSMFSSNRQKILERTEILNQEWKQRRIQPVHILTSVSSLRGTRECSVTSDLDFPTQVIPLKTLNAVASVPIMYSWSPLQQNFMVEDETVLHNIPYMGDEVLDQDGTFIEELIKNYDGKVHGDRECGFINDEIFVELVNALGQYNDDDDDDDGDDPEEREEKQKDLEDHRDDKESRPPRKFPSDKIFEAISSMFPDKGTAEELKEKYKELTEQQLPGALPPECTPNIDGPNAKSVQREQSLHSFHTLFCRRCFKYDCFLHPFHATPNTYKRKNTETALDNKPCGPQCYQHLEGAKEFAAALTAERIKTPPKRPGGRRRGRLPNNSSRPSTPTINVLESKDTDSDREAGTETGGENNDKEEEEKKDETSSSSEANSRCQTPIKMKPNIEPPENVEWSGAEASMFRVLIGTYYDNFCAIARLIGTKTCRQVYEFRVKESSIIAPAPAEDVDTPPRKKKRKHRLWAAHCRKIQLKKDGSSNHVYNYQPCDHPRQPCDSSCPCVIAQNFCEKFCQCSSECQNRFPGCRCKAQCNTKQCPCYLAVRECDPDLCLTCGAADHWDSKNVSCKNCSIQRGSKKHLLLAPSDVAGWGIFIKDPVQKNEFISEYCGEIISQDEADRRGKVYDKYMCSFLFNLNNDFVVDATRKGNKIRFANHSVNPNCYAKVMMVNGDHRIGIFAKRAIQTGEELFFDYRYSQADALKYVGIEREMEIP
Active calls of the source: *.

SMILES	PRC2 inh
Cc1cc(Cl)cc(Br)c1OCCCSc1ncccn1	62*
C[C@H](CO)N1C[C@H](C)[C@H](CN(C)Cc2ccc(-c3ccccc3)cc2)Oc2ccc(NS(=O)(=O)c3cccs3)cc2C1=O	25
COc1cc2c(c(O)c1OC)C(=O)CC(c1ccc(O)cc1)O2 (configuration not stated)	11
CN(CC(=O)Nc1ccccc1Br)S(=O)(=O)c1ccc2ccccc2c1	21
Cc1ccc([N+](=O)[O-])c(OCCCSc2ncccn2)c1	16
CN(CC(=O)Nc1ccc(Oc2ccccc2)cc1)S(=O)(=O)c1ccccc1	22
CCOC(=O)c1c(NC(=O)c2ccc(NS(C)(=O)=O)cc2)sc2c1CCCC2	29
Cc1cccc(NC(=O)C(Cc2ccccc2)N2C(=O)c3cc(Cl)c(Cl)cc3C2=O)c1 (configuration not stated)	-13
O=C(CCCCCC(=O)N/N=C/c1ccc(O)cc1O)NO	5
COC(=O)CCCCCCC(=O)N/N=C/c1ccc(OCCO)cc1	18
Cc1ccccc1/C=C1\Sc2ccccc2N(CC(=O)NC(C)c2ccccc2)C1=O (configuration not stated)	2
O=[N+]([O-])c1ccccc1OCCCCSc1ncccn1	5
CS(=O)(=O)N(CC(=O)Nc1ccc(Br)cc1F)c1ccc(F)c(Cl)c1	-10
CCCCCCCCC(=O)NCc1cc(OC)c(O)cc1I	12
CCOC(=O)C1CCCCN1Cc1ccc(OC)c(O)c1 (configuration not stated)	-12
Cc1cc(NC(=O)/C=C\c2ccccc2)nc2c1c(=O)oc1ccccc12	-26
COc1ccc(OCC(=O)Nc2ccccc2C(=O)Nc2ccccc2)cc1	-6
O=c1[nH]c(SCc2ccccc2[N+](=O)[O-])nc2ccccc12	15
O=C(CCCCCCC(=O)N/N=C/c1ccc(OCCO)cc1)NO	-10
COc1cc(C2OCC3(OC4OC(CO)C(O)C(O)C4O)C(c4ccc(O)c(OC)c4)OCC23)ccc1O (configuration not stated)	-21
O=C(CCCCCCC(=O)N/N=C\c1ccc(O)c2ccccc12)NO	1
CC1(C)CC[C@]2(C(=O)O[C@@H]3O[C@H](CO)[C@@H](O)[C@H](O)[C@H]3O)CC[C@]3(C)C(=CCC4[C@@]5(C)CC[C@H](O[C@@H]6O[C@H](C(=O)O)[C@@H](O[C@@H]7O[C@H](CO)[C@@H](O)[C@H](O)[C@H]7O)[C@H](O)[C@H]6O[C@@H]6O[C@H](CO)[C@@H](O)[C@H](O)[C@H]6O)C(C)(C)C5CC[C@]43C)C2C1 (some centres not stated)	11
Cc1cc(C)nc(NS(=O)(=O)c2ccc(Nc3nc(-c4ccc(F)cc4)cs3)cc2)n1	58*
O=C1c2cccc3cccc(c23)N1Cc1ccc(F)cc1Cl	60*
O=C(CSc1nc2ccccc2c(=O)[nH]1)Nc1ccc(Br)c(Cl)c1	55*
SMILES	PRC2 inh
CC1=CC=C(C=O)C(C)(C)C1OC(=O)/C=C(\C)CO (configuration not stated)	-7
CC(=O)Nc1ccc(NC(=O)CN(c2ccc(F)cc2)S(C)(=O)=O)cc1	-2
COc1cc(/C=N/NC(=O)c2ccc(C(=O)NO)cc2)cc(OC)c1OC	9
CC12CC(c3ccoc3)OC(=O)C1CCC1(C)C2C2OC(=O)C1(O)C1OC21 (configuration not stated)	10
Cc1cc(N)n(-c2ccc(Oc3ccccc3)cc2S(=O)(=O)O)n1	10
Nc1c(S(=O)(=O)O)cc(Nc2ccc(Cl)cc2)c2c1C(=O)c1ccccc1C2=O	68*
Nc1c(S(=O)(=O)O)cc(Nc2cccc3ccccc23)c2c1C(=O)c1ccccc1C2=O	82*
CC(C(=O)Nc1cccc(C(F)(F)F)c1)N(c1ccc(Cl)cc1)S(C)(=O)=O (configuration not stated)	-5
COC(=O)c1ccc(OC(=O)CS(=O)c2ccc(C(F)(F)F)cc2[N+](=O)[O-])cc1 (configuration not stated)	-16
COC(=O)C1=CO[C@@H](O[C@@H]2O[C@H](CO)[C@@H](O)[C@H](O)[C@H]2O)[C@H]2[C@@H]1[C@H](OC(=O)/C=C/c1ccc(O)cc1)C[C@]2(C)OC(C)=O	3
Cc1cc(-c2ccc(N=Nc3cc(S(=O)(=O)O)c4ccccc4c3N)c(C)c2)ccc1N=Nc1cc(S(=O)(=O)O)c2ccccc2c1N	99*
CC(O)(CNCc1ccc(Cl)cc1)CSc1ccccc1Cl (configuration not stated)	45
C[C@@H]1CN([C@@H](C)CO)S(=O)(=O)c2ccc(C3=CCCCC3)cc2O[C@H]1CN(C)Cc1cccc(C(=O)O)c1	56*
Clc1ccc(CSc2nnc(-c3ccco3)n2Cc2ccco2)c(Cl)c1	45
O=C(CS(=O)c1ccc(C(F)(F)F)cc1[N+](=O)[O-])Oc1ccc(C2CCCCC2)cc1 (configuration not stated)	1
C[C@H]1CN([C@@H](C)CO)S(=O)(=O)c2ccc(-c3ccccc3)cc2O[C@H]1CN(C)Cc1cccc(F)c1	35
